Compound activity: PubChem BioAssay, National Center for Advancing Translational Sciences (NCATS)
This is one part of a sample in which hits are shown more often than they occur.
Tb PYK inh – qHTS of Trypanosoma Brucei Inhibitors; AID 624173, 2012; 0.12% of 410,000 active; TbPYK enzyme, Kinase-Glo Plus ATP luminescence, 45 min; Potency, µM (doses to about 76.8 µM), for the others: at the top dose activity, negative = inhibition, actives largely listed as inhibitors; also: potency is read from the fitted curve at half-maximal effect; % is scaled to controls: 0 for no effect and ±100 for the full control effect; nearly all actives have a fitted effect of over 50% in size
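Readout: single end-point luminescence (Kinase-Glo Plus, 10 min). Reaction conditions were TbPYK/substrate plus 130 uM ADP, 45 min at RT, pH 7.2 TEA buffer. No-enzyme wells served as controls, and data were normalized before concentration-response fitting.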
FBPA Giardia inh – qHTS Assay for Inhibitors of Fructose-1,6-bisphosphate Aldolase from Giardia Lamblia | A8B2U2 | purified Giardia FBPA | Potency, µM (titrated, usually from 59.6 µM), without a hit: top-dose activity, negative = inhibition, usual class: inhibitors | 0.71% of 290,000 active; also: potency is read from the fitted curve at half-maximal effect; % is scaled to controls: 0 for no effect and ±100 for the full control effect; nearly all actives have a fitted effect of over 55% in size
Target sequence (A8B2U2 whole entry, looked up): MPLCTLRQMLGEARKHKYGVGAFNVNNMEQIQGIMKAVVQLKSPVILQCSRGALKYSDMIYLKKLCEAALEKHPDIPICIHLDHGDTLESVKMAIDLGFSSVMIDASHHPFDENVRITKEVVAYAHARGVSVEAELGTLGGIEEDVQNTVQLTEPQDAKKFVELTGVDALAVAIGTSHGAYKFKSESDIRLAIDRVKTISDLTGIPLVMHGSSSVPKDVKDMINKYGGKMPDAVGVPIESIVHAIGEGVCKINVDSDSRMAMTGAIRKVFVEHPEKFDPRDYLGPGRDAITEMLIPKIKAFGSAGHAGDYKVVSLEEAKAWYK
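40 nM FBPA preincubated 10 min at RT with compound (up to 57.5 uM final), then substrate plus GAPDH/TPI/NAD/arsenate coupling and diaphorase/resazurin added. Fluorescence read after 20 min at RT, 525/598 nm.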
Shiga toxin inh – A qHTS for Small Molecule Inhibitors of Shiga Toxin | Vero cells, Shiga toxin protein synthesis inhibition reporter | inhibition, % at 38.7 µM | 9.2% of 290,000 active | AID 2315, 2010; in the data active = inhibition mostly above about 28%, no sharp cut-off; inactive = mostly below about 43%; also: 0% is about no effect
Cycloheximide cs – Cycloheximide Counterscreen for Small Molecule Inhibitors of Shiga Toxin; AID 2314, 2010; 12% of 300,000 active; cell reporter, cycloheximide protein synthesis inhibition counterscreen; max response, %; in the data active = max response mostly above about 13%, no sharp cut-off; inactive = mostly below about 14%; also: read at 38.3 µM for the half of the compounds with a filed dose; 0% is about no effect
RE007 growth inh – qHTS Assay for Inhibitors of the HIV-1 protein Vpr; S. pombe RE007 Vpr strain, BacTiter-Glo ATP luminescence, 24 h; Potency, µM (series often up to 92.2 µM), inactives show top-dose activity change, negative = less growth, usual class: inhibitors; 0.21% of 360,000 active; AID 651644, 2012; active = well fitted falling curve with a large enough effect; inconclusive = small, poorly fitted or top-dose-only effect; inactive = no such curve, though single readings can be large or run the other way; also: potency is read from the fitted curve at half-maximal effect; % is scaled to controls: 0 for no effect and ±100 for the full control effect; nearly all actives have a fitted effect of over 50% in size
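Fission yeast RE007 carrying one integrated HIV-1 vpr copy, seeded at OD 0.01 in PMG+AL medium with 23 nL pinned compound. Grown 24 h at 30 degrees; viability read by BacTiter-Glo luminescence after 5 min.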
LmPK inhibitor – qHTS Assay for Inhibitors of Leishmania Mexicana Pyruvate Kinase (LmPK); purified LmPK, Kinase-Glo ATP luminescence, 1 h; Potency, µM (doses to about 57.5 µM), for inactives: top-dose activity change, negative = inhibition, usual class: inhibitors; 0.37% of 290,000 active; AID 1721, 2009; also: potency is read from the fitted curve at half-maximal effect; % is scaled to controls: 0 for no effect and ±100 for the full control effect
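Screened at intermediate enzyme activity to detect both inhibitors and activators: LmPK at 0.1 nM, with a 0.5 nM enzyme column as activation reference. PEP 0.5 mM, ADP 0.1 mM; ATP detected by luminescence after 1 h.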
Starred values were filed as active, the others as inactive; ? = inconclusive; nt = no result shown; + = active, no number; [ ] = another dose, or the depositor's remark. Unless noted, calls follow the shape of the dose curve; as a rule, active = well fitted curve in the direction sought with a large enough effect; inconclusive = small, poorly fitted or top-dose-only effect, or another doubt; inactive = no such curve, though single readings can be large; an effect the other way counts as inactive or inconclusive.

SMILES | Tb PYK inh | FBPA Giardia inh | Shiga toxin inh | Cycloheximide cs | RE007 growth inh | LmPK inhibitor
Cc1ccsc1/C=N/n1cnc2sc(C)c(C)c2c1=O | -10% | -8% | 32 | 16* | -6% | -8%
CN(C)Cc1ccccc1-c1ccc2ncnc(N3CCOCC3)c2c1 | nt | -17% | nt | nt | nt | nt
O=C(N/N=C/c1[nH]c2ccccc2c1Cl)c1cccc(Br)c1 | 2% | -1% | 12 | 7 | -8% | 10%
Cn1ccc(C(=O)Nc2sc3c(c2C#N)CCC3)n1 | -19% | nt | 12 | 16* | 0% | 9%
CCN(CC(=O)Nc1ccc2c(c1)OCCO2)S(=O)(=O)c1cccs1 | -4% | -18% | 52* | 28* | -5% | 5%
N#C/C(=C\c1ccc([N+](=O)[O-])o1)c1nc2ccccc2[nH]1 | -6% | -4% | 48 | 17* | 3% | 1%
COc1ccc(-c2nc(-c3ccccc3)oc2NC(C)C)cc1 | nt | 0% | nt | nt | nt | nt
COc1ccc(-n2nc3c(c2NC(=O)C(=O)N2CCN(C)CC2)CSC3)cc1 | 1% | nt | nt | nt | nt | nt
CC1(C)CC(C(CCN(Cc2ccccc2)C(=O)c2ccco2)c2ccc(F)cc2)CCO1 (centres undefined) | -8% | 1% | -8 | 15 | nt | 0%
COc1ccc(NC(=O)c2sc3nc(C)c(C(=O)Nc4ccc(Cl)cc4)c(-c4ccc(Br)cc4)c3c2N)cc1 | -6% | nt | nt | nt | nt | nt
CCC(C)(C)NS(=O)(=O)c1cc(-c2cc(C)no2)ccc1C | 5%[15.4 µM] | nt | nt | nt | nt | nt
O=C(Nc1ccccc1C(=O)Nc1ccccc1)c1cccs1 | 1% | 4% | -9 | -4 | -4% | 2%
CC(C)CC(=O)Nc1ccc2nn(-c3ccccc3)nc2c1 | -9% | -17% | 53* | 66* | -17% | -1%
CCOc1ccc(S(=O)(=O)N(C)c2ccc(OCC(=O)Nc3nccs3)cc2)cc1 | 1% | -1% | 12 | 6 | 7% | 3%
CC(/C=C/C=C/c1ccccc1)=N\NC(=O)c1cccnc1 | 6% | -11% | 23 | -2 | -9% | 1%
Cc1cc(=O)oc2c(O)c(O)ccc12 | -13% | 7.1µM* | nt | nt | 28% | nt
CCNC(=O)O/N=C(\C)c1sc(-c2ccccc2)nc1C | 1% | -6% | 61* | 39* | ? | -4%
O=C(NCCSCc1ccco1)Nc1ccc(Cl)cc1 | -2% | -14% | 101* | 29* | -7% | 1%
COc1cccc(CN2CCN(c3ncccn3)CC2)c1OC | 10% | ? | -5 | -2 | 14% | 1%
CCOC(=O)c1c(NC(=O)c2cc(OCC)c(OCC)c(OCC)c2)sc2c1CCCCC2 | -2% | nt | nt | nt | nt | nt
Cn1c(=O)c2c(n3c4ccccc4nc13)NC(=O)CC2c1cccc(F)c1 (centres undefined) | -14% | nt | nt | nt | nt | nt
CCCCOC(=O)c1ccc(NC(=O)CSc2nc3c(c(=O)[nH]2)CCCC3)cc1 | -2% | nt | nt | nt | nt | nt
Cc1cc(C)cc(NC(=S)Nc2ccccn2)c1 | -10% | -9% | + | 21 | -6% | -1%
COc1nc(Cl)cn(-c2ccc(C)cc2)c1=O | 1% | 0% | 16 | 1 | 11% | 3%
O=C(NCc1ccccc1)c1cccc(COc2ccc(Cl)cc2)c1 | 1% | -1% | 200* | 130* | 1% | 0%
SMILES | Tb PYK inh | FBPA Giardia inh | Shiga toxin inh | Cycloheximide cs | RE007 growth inh | LmPK inhibitor
CN(C)S(=O)(=O)N1CCCC(C(=O)c2ccc(-c3ccccc3)c(F)c2)C1 (centres undefined) | 2% | 1% | 35* | 15* | 2% | 12%
CC(/C=C/C=C/c1ccccc1)=N/NC(=O)c1ccc2c(c1)OCCO2 | -23% | 7% | 63* | 31* | 4% | -1%
CC(C)N(Cc1cn(C)nc1-c1cccc(Cl)c1)Cc1nccn1C | 0% | 3% | -4 | -2 | -3% | 2%
CCOc1ccc(NC(=O)c2ccc(OC)cc2)cc1 | 2% | 0% | 61* | 43* | 1% | 0%
CNNC | nt | 11µM* | nt | nt | nt | nt
Cc1ccc(NC(=O)C2=C(O)c3ccccc3N(C)S2(=O)=O)cc1 | 0% | 9% | 44 | 34* | -15% | -6%
Cc1ccc(NC(=S)Nc2ccccn2)cc1C | -16% | -9% | 85* | 65* | -10% | 1%
CCOC(=O)c1ccc(NC(=O)CC2NCCNC2=O)cc1 (centres undefined) | -2% | nt | 12 | 8 | 7% | 2%
Cc1ccc(CSc2nnc(SCC(=O)N/N=C/c3c(C)nn(-c4ccccc4)c3C)s2)cc1 | -1% | 3% | 120* | 76* | -8% | -1%
CC(=O)NC(=S)Nc1ccc(NC(=O)c2cccnc2Cl)cc1 | -3% | -13% | 47 | 25* | -15% | 0%
CCOC(=O)N1CCN(CC(=O)N2c3ccccc3CCc3ccccc32)CC1 | -14% | ? | 14 | -2 | 9% | 3%
Cc1ccc(NC(=O)Cn2c(=O)n(-c3ccc(CC(=O)NCC4CCCO4)cc3)c(=O)c3ccccc32)cc1 (centres undefined) | -3% | nt | nt | nt | nt | nt
COc1ccc(NC(=O)c2ccc(Oc3ncccn3)cc2)cc1 | 4% | 0% | 57* | 22* | -13% | -4%
O=S(=O)(Nc1ccncc1)c1ccc(Cl)c(Cl)c1 | -4% | -11% | nt | 18* | 13% | 2%
C/C(=N\NC(=O)c1cccc(Br)c1)c1ccc(Br)cc1 | -3% | 3% | 54* | 33* | 9% | 5%
O=C(N/N=C/c1cccs1)c1n[nH]c2c1CCCC2 | -21% | 1% | -21 | 6 | -9% | 14µM*
O=C(CCSc1ccccc1)NCCSCc1ccco1 | -8% | -5% | 7 | 11* | -2% | 1%
O=c1cc(-c2ccccc2O)oc2ccc3ccccc3c12 | nt | 9% | nt | nt | nt | nt
Cc1ccc(-n2c(Cl)c(Cl)nc(Cl)c2=O)cc1 | 4% | 1% | -3 | -6 | 10µM* | -2%
Cc1cc(=O)oc2c(CN3CCCC3)c(O)ccc12 | 4% | -4% | 0 | 11 | -3% | 1%
CCOC(=O)c1sc(Nc2ccc(F)cc2)nc1C | -6% | -3% | 80* | 28* | -7% | -2%
CCCCCCCCCCCCCC[N+](C)(C)Cc1ccccc1 | 10% | nt | nt | nt | nt | nt
CCn1c(C)cc(C)c(C#N)c1=O | -22% | 1% | -9 | -3 | 17% | 5%
NC1=CC(=O)c2cccc3cccc1c23 | nt | 20µM* | -2 | -4 | nt | -2%
CCCOC(=O)CSc1nnc2ccc3ccccc3n12 | 0% | nt | nt | nt | nt | nt
COc1ccccc1NC(=O)c1csc2c1CCCC2 | 13% | -6% | 30 | 8 | ? | -2%
